{"source": "the supplement of paper PMC4022240", "assay_in_all_cases": "peptide microarray binding signal (635 nm), min-max normalized on array (fraction of array maximum); higher = stronger binding", "key": {"[1]": {"target": "T1, HaloTag-ATRX ADD domain (163-292)", "T1 chain": "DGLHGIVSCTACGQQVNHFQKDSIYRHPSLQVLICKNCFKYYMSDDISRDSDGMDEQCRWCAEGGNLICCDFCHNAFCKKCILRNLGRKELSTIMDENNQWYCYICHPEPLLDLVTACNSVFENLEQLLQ", "procedure": "(§1)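 Histone 13-mer peptides were synthesized as cellulose conjugates with a C-terminal 20-atom PEG linker and printed in triplicate on nitrocellulose. The sequence given is the unmodified backbone; PTMs (Kme1/2/3, Kac, Sph/Tph, Rme/Rme2a/Rme2s, Rcit) are listed in the label and the 'peptide modifications' condition. Slides were probed at 4 °C for 1 h with biotin-labelled (HQ)5-HaloTag reader fusions (ATRX-ADD, ING2-PHD) then streptavidin-Alexa647, or with rabbit histone antibodies then anti-rabbit Alexa647. The mean 635 nm signal of the triplicate spots was scaled 0-1 between the lowest and highest values on each array.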"}, "[2]": {"target": "HaloTag-ING2 PHD (mouse Ing2 200-280)", "procedure": "as §1"}, "[3]": {"target": "anti-H3K4me3 antibody ab8580", "procedure": "as §1"}, "[4]": {"target": "anti-H3K9me3 antibody ab8898", "procedure": "as §1"}, "[5]": {"settings": "peptide region: H2B 7-19, peptide modifications: H2BK11ac H2BK12ac H2BS14ph H2BK15ac, binder concentration: 1:2,000 dilution"}, "[6]": {"settings": "peptide region: H2B 7-19, peptide modifications: H2BK11ac H2BK12ac H2BS14ph H2BK15ac, binder concentration: 1:10,000 dilution"}, "[7]": {"settings": "peptide region: H2B 7-19, peptide modifications: H2BK11ac H2BK12ac H2BS14ph, binder concentration: 1:2,000 dilution"}, "[8]": {"settings": "peptide region: H2B 7-19, peptide modifications: H2BK11ac H2BK12ac H2BS14ph, binder concentration: 1:10,000 dilution"}, "[9]": {"settings": "peptide region: H2B 1-13, peptide modifications: H2BK5ac, binder concentration: 1:2,000 dilution"}, "[10]": {"settings": "peptide region: H2B 1-13, peptide modifications: H2BK5ac, binder concentration: 1:10,000 dilution"}, "[11]": {"settings": "peptide region: H2A 11-23, peptide modifications: H2AK15ac H2AT16ph, binder concentration: 1:2,000 dilution"}, "[12]": {"settings": "peptide region: H2A 11-23, peptide modifications: H2AK15ac H2AT16ph, binder concentration: 1:10,000 dilution"}, "[13]": {"settings": "peptide region: H2B 7-19, peptide modifications: H2BK11ac H2BK12ac H2BS14ph H2BK15ac H2BK16ac, binder concentration: 1:2,000 dilution"}, "[14]": {"settings": "peptide region: H2B 7-19, peptide modifications: H2BK11ac H2BK12ac H2BS14ph H2BK15ac H2BK16ac, binder concentration: 1:10,000 dilution"}}, "note": "± gives the standard deviation.", "data": [{"binder": "APAPKKGSKKAVT", "note": "[H2B 7-19 A P A P Kac Kac G Sph Kac K A V T]", "values": [{"measurement": "peptide microarray binding signal", "setting": "[1]; peptide region: H2B 7-19, peptide modifications: H2BK11ac H2BK12ac H2BS14ph H2BK15ac, binder concentration: 50 nM", "value": "0.001661 ± 1.4e-05"}, {"measurement": "peptide microarray binding signal", "setting": "[1]; peptide region: H2B 7-19, peptide modifications: H2BK11ac H2BK12ac H2BS14ph H2BK15ac, binder concentration: 500 nM", "value": "0.00238 ± 7.1e-05"}, {"measurement": "peptide microarray binding signal", "setting": "[2]; peptide region: H2B 7-19, peptide modifications: H2BK11ac H2BK12ac H2BS14ph H2BK15ac, binder concentration: 10 nM", "value": "0.002447 ± 1.4e-05"}, {"measurement": "peptide microarray binding signal", "setting": "[2]; peptide region: H2B 7-19, peptide modifications: H2BK11ac H2BK12ac H2BS14ph H2BK15ac, binder concentration: 100 nM", "value": 0.000709}, {"measurement": "peptide microarray binding signal", "setting": "[3]; [5]", "value": "0.000774 ± 0.00015"}, {"measurement": "peptide microarray binding signal", "setting": "[3]; [6]", "value": "0.000685 ± 7.2e-06"}, {"measurement": "peptide microarray binding signal", "setting": "[4]; [5]", "value": "0.000242 ± 2.5e-06"}, {"measurement": "peptide microarray binding signal", "setting": "[4]; [6]", "value": 0.000461}]}, {"binder": "APAPKKGSKKAVT", "note": "[H2B 7-19 A P A P Kac Kac G Sph K K A V T]", "values": [{"measurement": "peptide microarray binding signal", "setting": "[1]; peptide region: H2B 7-19, peptide modifications: H2BK11ac H2BK12ac H2BS14ph, binder concentration: 50 nM", "value": "0.00197 ± 4e-05"}, {"measurement": "peptide microarray binding signal", "setting": "[1]; peptide region: H2B 7-19, peptide modifications: H2BK11ac H2BK12ac H2BS14ph, binder concentration: 500 nM", "value": "0.00252 ± 9e-05"}, {"measurement": "peptide microarray binding signal", "setting": "[2]; peptide region: H2B 7-19, peptide modifications: H2BK11ac H2BK12ac H2BS14ph, binder concentration: 10 nM", "value": "0.0046 ± 0.00019"}, {"measurement": "peptide microarray binding signal", "setting": "[2]; peptide region: H2B 7-19, peptide modifications: H2BK11ac H2BK12ac H2BS14ph, binder concentration: 100 nM", "value": "0.00163 ± 3.3e-05"}, {"measurement": "peptide microarray binding signal", "setting": "[3]; [7]", "value": "0.00215 ± 8.8e-05"}, {"measurement": "peptide microarray binding signal", "setting": "[3]; [8]", "value": "0.000628 ± 6.7e-06"}, {"measurement": "peptide microarray binding signal", "setting": "[4]; [7]", "value": "0.000423 ± 1.8e-05"}, {"measurement": "peptide microarray binding signal", "setting": "[4]; [8]", "value": "0.00075 ± 4e-05"}]}, {"binder": "PEPAKSAPAPKKG", "note": "[H2B 1-13 P E P A Kac S A P A P K K G]", "values": [{"measurement": "peptide microarray binding signal", "setting": "[1]; peptide region: H2B 1-13, peptide modifications: H2BK5ac, binder concentration: 50 nM", "value": "0.005486 ± 3.9e-05"}, {"measurement": "peptide microarray binding signal", "setting": "[1]; peptide region: H2B 1-13, peptide modifications: H2BK5ac, binder concentration: 500 nM", "value": "0.0105 ± 0.00072"}, {"measurement": "peptide microarray binding signal", "setting": "[2]; peptide region: H2B 1-13, peptide modifications: H2BK5ac, binder concentration: 10 nM", "value": "0.0119 ± 0.00078"}, {"measurement": "peptide microarray binding signal", "setting": "[2]; peptide region: H2B 1-13, peptide modifications: H2BK5ac, binder concentration: 100 nM", "value": "0.0115 ± 0.00093"}, {"measurement": "peptide microarray binding signal", "setting": "[3]; [9]", "value": "0.00421 ± 0.0021"}, {"measurement": "peptide microarray binding signal", "setting": "[3]; [10]", "value": "0.00137 ± 4.9e-05"}, {"measurement": "peptide microarray binding signal", "setting": "[4]; [9]", "value": "0.00192 ± 0.00022"}, {"measurement": "peptide microarray binding signal", "setting": "[4]; [10]", "value": "0.0019 ± 0.00011"}]}, {"binder": "RAKAKTRSSRAGL", "note": "[H2A 11-23 R A K A Kac Tph R S S R A G L]", "values": [{"measurement": "peptide microarray binding signal", "setting": "[1]; peptide region: H2A 11-23, peptide modifications: H2AK15ac H2AT16ph, binder concentration: 50 nM", "value": "0.006489 ± 4.3e-05"}, {"measurement": "peptide microarray binding signal", "setting": "[1]; peptide region: H2A 11-23, peptide modifications: H2AK15ac H2AT16ph, binder concentration: 500 nM", "value": "0.0117 ± 0.00031"}, {"measurement": "peptide microarray binding signal", "setting": "[2]; peptide region: H2A 11-23, peptide modifications: H2AK15ac H2AT16ph, binder concentration: 10 nM", "value": "0.00722 ± 0.0003"}, {"measurement": "peptide microarray binding signal", "setting": "[2]; peptide region: H2A 11-23, peptide modifications: H2AK15ac H2AT16ph, binder concentration: 100 nM", "value": "0.0188 ± 0.00091"}, {"measurement": "peptide microarray binding signal", "setting": "[3]; [11]", "value": "0.000925 ± 7.2e-05"}, {"measurement": "peptide microarray binding signal", "setting": "[3]; [12]", "value": "0.00103 ± 2.8e-05"}, {"measurement": "peptide microarray binding signal", "setting": "[4]; [11]", "value": "0.000513 ± 2.1e-05"}, {"measurement": "peptide microarray binding signal", "setting": "[4]; [12]", "value": "0.000923 ± 2.5e-05"}]}, {"binder": "APAPKKGSKKAVT", "note": "[H2B 7-19 A P A P Kac Kac G Sph Kac Kac A V T]", "values": [{"measurement": "peptide microarray binding signal", "setting": "[1]; peptide region: H2B 7-19, peptide modifications: H2BK11ac H2BK12ac H2BS14ph H2BK15ac H2BK16ac, binder concentration: 50 nM", "value": "0.00254 ± 2.9e-05"}, {"measurement": "peptide microarray binding signal", "setting": "[1]; peptide region: H2B 7-19, peptide modifications: H2BK11ac H2BK12ac H2BS14ph H2BK15ac H2BK16ac, binder concentration: 500 nM", "value": "0.00495 ± 8.6e-05"}, {"measurement": "peptide microarray binding signal", "setting": "[2]; peptide region: H2B 7-19, peptide modifications: H2BK11ac H2BK12ac H2BS14ph H2BK15ac H2BK16ac, binder concentration: 10 nM", "value": "0.00639 ± 0.00065"}, {"measurement": "peptide microarray binding signal", "setting": "[2]; peptide region: H2B 7-19, peptide modifications: H2BK11ac H2BK12ac H2BS14ph H2BK15ac H2BK16ac, binder concentration: 100 nM", "value": "0.00163 ± 1.7e-05"}, {"measurement": "peptide microarray binding signal", "setting": "[3]; [13]", "value": "0.00523 ± 0.00045"}, {"measurement": "peptide microarray binding signal", "setting": "[3]; [14]", "value": "0.00126 ± 2.2e-05"}, {"measurement": "peptide microarray binding signal", "setting": "[4]; [13]", "value": "0.000891 ± 6e-05"}, {"measurement": "peptide microarray binding signal", "setting": "[4]; [14]", "value": "0.00098 ± 1.7e-05"}]}]}
